The record followed here is PubChem BioAssay (NCI).

Holding throughout (test): NCI-60 one-dose screen, 48 h (100 = growth as untreated, 0 = no growth, -100 = all killed)
For experiment [1], the system named is T-47D breast. Conditions: 10 µM.
For experiment [2], the system named is BT-549 breast. Particulars: 10 µM.
Experiment [3] deals with MDA-MB-435 melanoma. Conditions: 10 µM.
Experiment [4] concerns SW-620 colon. Conditions: 10 µM.
Experiment [5] has as its system MCF7 breast.
For experiment [6], the system named is HCT-116 colon. Conditions: 10 µM.
In experiment [7] the test system is HCC-2998 colon. Conditions: 10 µM.
Experiment [8] relates to KM12 colon. Conditions: 10 µM.

Molecules are shown by their SMILES. Several values for one entry are separate records, joined by “and”; a condition that tells them apart may be missing. Equal entries are not always repeated. This is part of a sample that, as a whole, favours compounds with a hit. Of some 83,000 tested, about 20% had one in any assay.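 96-well plates, one dose, 48 hours. Percent growth reported; active if below 10.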 Unmarked numbers belong to inactive results. Activity calls are given as the source filed them.

With `Cc1cc(C)cc(NCCC#N)c1`, the growth in experiment [1] was 107%; in experiment [2] it was 123%; in experiment [3], 111%; in experiment [4], 102%; in experiment [5] (10 µM unless noted), 101%; in experiment [6], 106%. Besides, the growth in experiment [7] was 109%; in experiment [8] it was 107%.
On to `CC1=NN(c2ccccc2)C(=O)/C1=C\N1CC(=O)NC1=S`, for which the growth in experiment [1] was 97.1%; in experiment [2] it was 107%; in experiment [3], 105%; in experiment [4], 106%; in experiment [5] (10 µM unless noted), 103%; in experiment [6] it was 106%. Moreover, the growth in experiment [7] was 108%; in experiment [8] it was 103%.
For the compound `CCOc1ccc(I)cc1`, the growth in experiment [1] was 114%; in experiment [2] it was 116%; in experiment [3] it was 112%; in experiment [4], 105%; in experiment [5] (10 µM unless noted) it was 98.2%; in experiment [6] it was 102%. In addition, the growth in experiment [7] was 106%; in experiment [8], 95.2%.
As for `CC(=O)c1ccc(C(C)(C)C)cc1`, the growth is 98.2% in experiment [1]; 102% in experiment [2]; 106% in experiment [3]; 110% in experiment [4]; 94.5% in experiment [5] (10 µM unless noted); 97.5% in experiment [6]. Moreover, the figures for the growth in experiment [7] and in experiment [8] were 96.2% and 102%, respectively.
As to `CC(C)CCOC(=O)c1ccccc1`, the growth in experiment [1] is 99.5%; in experiment [2], 102%; in experiment [3], 106%; in experiment [4], 108%; in experiment [5] (10 µM unless noted) it was 99.7%; in experiment [6], 103%. In addition, the growth in experiment [7] is 110%; in experiment [8], 106%.
Take `Nc1nc(OCc2ccccc2)c2[nH]cnc2n1`: the growth was 101% in experiment [1]; 94.4% in experiment [2]; 99.3% in experiment [3]; 102% in experiment [4]; 95.9% in experiment [5] (10 µM unless noted); 95.4% in experiment [6]. Besides, the growth in experiment [7] was 104%; in experiment [8], 112%.
Turning to `Cc1ccccc1N=C(c1ccccc1)C1C(=O)c2ccccc2C1=O`, the growth in experiment [1] was 40.4%; in experiment [2], 42.6%; in experiment [3], 27%; in experiment [4] it was 84.3%; in experiment [5] (10 µM unless noted) it was 55.2%; in experiment [6], 46.4%. The growth in experiment [7] is 104%.
As to `O=C(O)c1cc([N+](=O)[O-])ccc1Cl`, the growth in experiment [1] was 99.6%; in experiment [2], 97.1%; in experiment [3], 107%; in experiment [4] it was 98.5%; in experiment [5] (10 µM unless noted), 88%; in experiment [6] it was 102%. For the same compound, the growth in experiment [7] was 97%; in experiment [8], 95%.
With `O=C(O)c1cccc([N+](=O)[O-])c1`, the growth in experiment [1] was 109%; in experiment [2], 108%; in experiment [3], 111%; in experiment [4], 111%; in experiment [5] (10 µM unless noted) it was 99.2%; in experiment [6], 102%. Besides, the figures for the growth in experiment [7] and in experiment [8] were 102% and 105%, respectively.
For `COc1ccccc1N1CCN(C(=S)Nc2ccccc2)CC1`, the growth in experiment [1] is 90.9%; in experiment [2], 91.7%; in experiment [3] it was 102%; in experiment [4] it was 103%; in experiment [5] (10 µM unless noted), 99.5%; in experiment [6], 103%. In experiment [7], the growth was 134%.
With `Cc1ccncc1C(N)=O`, the growth in experiment [1] is 84.5%; in experiment [2], 111%; in experiment [3] it was 118%; in experiment [4], 98.4%; in experiment [5] (10 µM unless noted), 96%; in experiment [6] it was 94.5%. The growth in experiment [7] was 124%; in experiment [8] it was 90.1%.
Consider `Cc1ccc(C(=O)NC2c3ccccc3Oc3ccccc32)cc1`, for which the growth was 60.5% in experiment [1]; 62.6% in experiment [2]; 6.21% (active) in experiment [3]; 38.9% in experiment [4]; 21.7% in experiment [5] (10 µM unless noted); 30.3% in experiment [6]. The growth was 75.6% in experiment [7] and 51.3% in experiment [8].
As for `CC(=O)c1sc2c(c1OC(=O)c1ccc(Cl)cc1Cl)c(=O)n(-c1ccccc1)c(=S)n2-c1ccccc1`, the growth in experiment [1] was 61.1%; in experiment [2], -24.4% (active); in experiment [3] it was 4.71% (active); in experiment [4] it was 14%; in experiment [5] (10 µM), 51.2%; in experiment [5] (100 µM) it was 6.27% (active) and -47.6% (active). Also, the growth in experiment [6] is -0.425% (active); in experiment [7] it was 24.6%; in experiment [8], -0.943% (active).
Turning to `CC1CC(O)C2C3(C)CCCC2(COC3=O)C12CCC1(CCOC1=O)O2` (stereo not drawn), the growth in experiment [1] was 102%; in experiment [2], 96.1%; in experiment [3], 101%; in experiment [4], 102%; in experiment [5] (10 µM unless noted) it was 103%; in experiment [6] it was 97.4%. For the same compound, the results for the growth in experiment [7] and in experiment [8] were 122% and 107%, respectively.
On to `O=C(Nc1ccccc1C(=O)NCC1CC1)c1cccs1`, for which the growth was 106% in experiment [1]; 99.9% in experiment [2]; 105% in experiment [3]; 109% in experiment [4]; 106% in experiment [5] (10 µM unless noted); 93.7% in experiment [6]. The growth in experiment [7] was 103%; in experiment [8], 107%.
Turning to `S=C(Nc1ccccc1)N1CCCCC1`, the growth in experiment [1] was 89.3%; in experiment [2], 112%; in experiment [3], 110%; in experiment [4] it was 106%; in experiment [5] (10 µM unless noted), 93.2%; in experiment [6], 92.3%. Moreover, the growth in experiment [7] is 101%; in experiment [8], 105%.
For `N/N=C(/Cc1ccccc1)NNC(N)=S`, the growth is 91.6% in experiment [1]; 75.7% in experiment [2]; 92.3% in experiment [3]; 111% in experiment [4]; 89.2% in experiment [5] (10 µM unless noted); 86.3% in experiment [6]. Also, the growth was 117% in experiment [7] and 101% in experiment [8].
`c1ccc2c(N3CCCCC3)ncnc2c1`: the growth was 130% in experiment [1]; 90.8% in experiment [2]; 109% in experiment [3]; 98% in experiment [4]; 96.6% in experiment [5] (10 µM unless noted); 88.4% in experiment [6]. Moreover, the growth in experiment [7] was 81.1%; in experiment [8] it was 103%.
